Experimental findings from PubChem BioAssay (EPA / NIEHS) are described below.

Broadly, the AC50 is the concentration at which the activity in the assay is half-maximal.

Results filed as inconclusive are left out. Calls of active or inactive are those of the source. How the source made its calls, unless noted: active means hit-call score of the fitted dose curve at least 0.9, where 1 is the maximum; inconclusive means response in the unintended direction; inactive means score below 0.9.

For assay [1], the target named is PGR (gene 5241) (UniProt P06401). As to the kind of experiment: TOX21_PR_BLA_Followup_Antagonist_ratio: Tox21 HEK293 Progesterone Receptor (PR) Antagonism Beta-lactamase Follow-Up Assay, Ratio (AID 2283934).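 Further: PR-UAS-bla HEK293T cells stimulated with 1 nM R5020 agonist for 16 hr.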 A digest of the protocol:
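Measured in PR-UAS-bla HEK293T cells co-treated with compound and 1 nM promegestone for 16 hr; beta-lactamase ratio read after 2 h FRET substrate loading, with parallel CellTiter-Glo cytotoxicity.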

Assay [2] is described as follows: TOX21_PR_BLA_Followup_Agonist_viability: Viability Assessment in the Tox21 HEK293 Progesterone Receptor (PR) Agonism Beta-lactamase Follow-Up Assay (AID 2283935).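 Further: signal loss means lower viability so actives are cytotoxic.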 A digest of the protocol: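 Viability is read as CellTiter-Glo luminescence, where loss of signal indicates cytotoxicity. The cells are PR-UAS-bla HEK293T given compounds for 16 hr at 37C and 5% CO2, in the same wells used for the bla readout.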

The nature of assay [3]: TOX21_PR_BLA_Followup_Antagonist_viability: Viability Assessment in the Tox21 HEK293 Progesterone Receptor (PR) Antagonism Beta-lactamase Follow-Up Assay (AID 2283936).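 Further: cells exposed to compound with R5020 agonist for 16 h; hits lower the luminescence signal meaning cytotoxicity.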 A digest of the protocol: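 PR-UAS-bla HEK293T cells in medium with 2% charcoal-stripped FBS were treated with compounds plus R5020 for 16 hr at 37C. After the beta-lactamase read, CellTiter-Glo was added to the same wells and luminescence read after 30 min at room temperature.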

Assay [4] deals with PGR (gene 5241) (UniProt P06401). Description: TOX21_PR_LUC_Followup_Antagonist: Tox21 HEK293 Progesterone Receptor (PR) Antagonism Luciferase Follow-Up Assay (AID 2283938).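 Further: curve fitted upward as signal gain over DMSO baseline despite antagonist label.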 A digest of the protocol: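 HEK293-PR-A-luc cells, 3,000/well, preincubated 5 h at 37C before compound addition in DMSO; 16 h compound exposure at 37C. ONE-Glo luciferase luminescence read after 30 min at room temperature, fitted relative to DMSO baseline.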
Chain of PGR (gene 5241) (P06401 whole entry, looked up): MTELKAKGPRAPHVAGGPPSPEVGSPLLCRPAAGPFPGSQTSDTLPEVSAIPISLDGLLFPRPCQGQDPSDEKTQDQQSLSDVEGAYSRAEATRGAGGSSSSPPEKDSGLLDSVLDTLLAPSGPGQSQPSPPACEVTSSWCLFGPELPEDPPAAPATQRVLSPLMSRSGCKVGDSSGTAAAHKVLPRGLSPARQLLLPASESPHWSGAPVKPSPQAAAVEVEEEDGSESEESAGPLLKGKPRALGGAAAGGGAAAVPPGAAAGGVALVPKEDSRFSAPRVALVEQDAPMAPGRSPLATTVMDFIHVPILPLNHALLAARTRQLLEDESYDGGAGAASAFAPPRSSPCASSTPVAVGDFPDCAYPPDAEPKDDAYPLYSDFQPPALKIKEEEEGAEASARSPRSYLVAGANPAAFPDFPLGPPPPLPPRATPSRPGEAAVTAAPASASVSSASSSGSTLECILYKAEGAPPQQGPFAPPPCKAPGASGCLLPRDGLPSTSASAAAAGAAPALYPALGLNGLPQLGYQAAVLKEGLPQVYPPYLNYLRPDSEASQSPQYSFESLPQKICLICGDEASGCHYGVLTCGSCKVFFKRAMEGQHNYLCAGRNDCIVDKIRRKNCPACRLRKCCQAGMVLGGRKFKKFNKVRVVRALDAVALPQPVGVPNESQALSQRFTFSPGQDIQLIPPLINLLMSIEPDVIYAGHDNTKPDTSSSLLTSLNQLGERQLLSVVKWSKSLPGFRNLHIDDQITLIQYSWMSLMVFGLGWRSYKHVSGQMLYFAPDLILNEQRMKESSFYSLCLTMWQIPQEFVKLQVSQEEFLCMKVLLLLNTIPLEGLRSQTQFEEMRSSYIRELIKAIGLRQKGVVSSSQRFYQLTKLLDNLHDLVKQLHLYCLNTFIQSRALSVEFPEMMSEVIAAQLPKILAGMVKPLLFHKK

Assay [5] can be described thus: TOX21_PR_LUC_Followup_Antagonist_viability: Viability Assessment in the Tox21 HEK293 Progesterone Receptor (PR) Antagonism Luciferase Follow-Up Assay (AID 2283940). In a few lines:
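Loss of CellTiter-Glo ATP signal indicates cytotoxicity in HEK293-PR-A-luc cells grown in 10% charcoal-stripped FBS medium, seeded 3,000 per well and incubated 16 h with compound at 37C.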

The nature of assay [6]: TOX21_PR_LUC_Followup_Agonist_viability: Viability Assessment in the Tox21 HEK293 Progesterone Receptor (PR) Agonism Luciferase Follow-Up Assay (AID 2283941).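 Further: loss of signal means cytotoxicity so actives lower viability.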 A digest of the protocol: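 Seeding: HEK293-PR-A-luc, 3,000 cells/well, 5 h at 37C. Treatment: compound in DMSO, 16 h, 37C. Read: CellTiter-Glo ATP luminescence, signal loss taken as lower viability.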
Assay [7] is described as follows: ATG_M_32_XSP2: Attagene TRANS-FACTORIAL Multi-Species (XSP2) HepG2 Assay for M19 Transcription Factor (Internal Marker) (AID 2283826). A digest of the protocol:
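HepG2 cells transiently transfected with GAL4-UAS reporter units; XSP2 panel included 3 nM 6-alpha-fluorotestosterone and 1.5 nM norgestrel for androgen receptor stimulation. Reporter mRNA read 24 h post-dosing by RT-PCR/capillary electrophoresis; fitted upward versus DMSO.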

For assay [8], the target named is Thyroid hormone receptor alpha (Rattus norvegicus) + Thyroid hormone receptor beta (Rattus norvegicus) (UniProt P18113+P63059). As to the kind of experiment: TOX21_TR_LUC_GH3_Antagonist_Followup: Tox21 GH3 Thyroid Hormone Receptor Antagonism Luciferase Follow-Up Assay (AID 2283942). A digest of the protocol:
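In a GH3 luciferase reporter line, test chemicals spanning 92 uM to 5nM final are co-incubated 24 h with 1.0 nM T3. Activity is expressed as relative luminescence units and analysed relative to DMSO.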

In assay [9] the target is THRA (gene 7067) (UniProt P10827). As to the kind of experiment: TOX21_TRA_COA_Antagonist_Followup_ratio: Tox21 Thyroid Hormone Receptor alpha Antagonism through Coactivator Recruitment Follow-Up Assay, Ratio (AID 2283953). In a few lines: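 We measured antagonism of T3-type coactivator recruitment using a TR-FRET ratio (emission 520 and 495 nm) between a Tb-labelled anti-GST antibody on TRα LBD (2.5 nM) and SRC-2 peptide (200 nM). Activity was scaled between DMSO and T3 wells.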
Chain of THRA (gene 7067) (P10827 whole entry, looked up, the tested form may be a part): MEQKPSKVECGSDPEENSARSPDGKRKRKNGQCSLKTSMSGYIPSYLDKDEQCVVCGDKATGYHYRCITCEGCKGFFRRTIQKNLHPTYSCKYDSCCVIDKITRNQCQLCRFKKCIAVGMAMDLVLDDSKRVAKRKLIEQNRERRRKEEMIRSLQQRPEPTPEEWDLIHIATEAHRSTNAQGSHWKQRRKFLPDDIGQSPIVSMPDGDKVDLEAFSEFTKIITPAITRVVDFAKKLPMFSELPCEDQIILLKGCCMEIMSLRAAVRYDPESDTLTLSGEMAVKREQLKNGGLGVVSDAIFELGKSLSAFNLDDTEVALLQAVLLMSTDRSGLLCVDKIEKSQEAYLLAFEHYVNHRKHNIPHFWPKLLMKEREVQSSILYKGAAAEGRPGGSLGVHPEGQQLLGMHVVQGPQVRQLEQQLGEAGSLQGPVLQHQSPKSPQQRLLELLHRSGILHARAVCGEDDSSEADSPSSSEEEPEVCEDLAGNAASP

Assay [10] addresses Retinoic acid receptor RXR-alpha (Homo sapiens) (UniProt P19793). As to the kind of experiment: TOX21_TR_RXR_BLA_Antagonist_Followup_ratio: Tox21 Thyroid Hormone Receptor beta Retinoid X Receptor alpha (RXRa) Antagonism Beta-lactamase (BLA) Follow-Up Assay, Ratio (AID 2283972). A digest of the protocol: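 RXRa-UAS-bla HEK293T cells, 2,500/well in phenol red-free DMEM with 2% charcoal-stripped FBS, 5 h attachment, then compounds (11 concentrations, triplicate) for 16 h at 37C; FRET-B/GCCF4-AM substrate 2 h RT; 460:530 nm ratio, loss of signal vs DMSO.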

Assay [11] in a line: TOX21_TR_RXR_BLA_Antagonist_Followup_viability: Viability Assessment in the Tox21 Thyroid Hormone Receptor beta Retinoid X Receptor alpha (RXRa) Antagonism Beta-lactamase (BLA) Follow-Up Assay (AID 2283979). A digest of the protocol: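 RXRa-UAS-bla HEK293T cells seeded 2,500/well in phenol red-free DMEM with 2% charcoal-stripped FBS, attached 5 h, then exposed to compounds at 11 concentrations in triplicate for 16 h at 37C/5% CO2. Viability read by CellTiter-Glo ATP luminescence; bidirectional fit versus DMSO.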

The target in assay [12] is Cellular tumor antigen p53 (Homo sapiens) (UniProt P04637). Description: TOX21_p53_BLA_p4_ratio: Tox21 HCT-116 p53 Agonism Beta-lactamase Assay, Ratio, Phase 4 (AID 2283601). A digest of the protocol:
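HCT116 cells carrying an inducible beta-lactamase reporter were plated at 4000 cells/well, rested 5 h, then exposed to compounds in DMSO (217-fold dilution) for 16 h at 37C. CCF4-AM substrate was loaded 2 h at room temperature; 460/530 nm emission ratio scored gain-of-signal versus DMSO.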

Assay [13] addresses PGR (gene 5241) (UniProt P06401). As to the kind of experiment: TOX21_PR_BLA_Followup_Agonist_ratio: Tox21 HEK293 Progesterone Receptor (PR) Agonism Beta-lactamase Follow-Up Assay, Ratio (AID 2283933). A digest of the protocol: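 Ratio-based beta-lactamase reporter signal after 16 hr compound treatment of PR-UAS-bla HEK293T cells at 37C. Substrate loading lasted 2 hr at room temperature.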

Assay [14] shares this target. As to the kind of experiment: TOX21_PR_LUC_Followup_Agonist: Tox21 HEK293 Progesterone Receptor (PR) Agonism Luciferase Follow-Up Assay (AID 2283937; active means hit-call score of the fitted dose curve at least 0.9, where 1 is the maximum; inactive means score below 0.9). In a few lines:
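In HEK293 cells stably expressing PR-A with a luciferase reporter, compounds were incubated 16 h at 37C, and induced luminescence was quantified with ONE-Glo, multiplexed with cell viability.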

Assay [15] can be described thus: TOX21_p53_BLA_p5_viability: Viability Assessment in the Tox21 HCT-116 p53 Agonism Beta-lactamase Assay, Phase 5 (AID 2283600). In a few lines: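 Decreased CellTiter-Glo luminescence denotes lost viability. Exposure: 16 h at 37C, 5% CO2, with compounds from DMSO stocks diluted 217-fold in wells of 4000 cells.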
The target in assay [16] is Cellular tumor antigen p53 (Homo sapiens) (UniProt P04637). As to the kind of experiment: TOX21_p53_BLA_p5_ratio: Tox21 HCT-116 p53 Agonism Beta-lactamase Assay, Ratio, Phase 5 (AID 2283599). In a few lines:
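HCT-116 cells carrying a p53-inducible beta-lactamase reporter were seeded at 4000 cells/well and dosed after 5 h with compound in DMSO (217-fold dilution). After 16 h at 37C, CCF4-AM substrate was added for 2 h, and the 460/530 nm emission ratio was scored as gain-of-signal versus DMSO.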

Assay [17] deals with Thyroperoxidase (TPO), gene 54314. As to the kind of experiment: CCTE_Simmons_AUR_rTPO: CCTE's Amplex UltraRed Assay for Thyroperoxidase (TPO) Inhibition, Simmons Lab (AID 2283662). In a few lines:
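Rat thyroid microsomes (5 ug protein) were incubated with test compound (8 concentrations, 5 nM–87.5 uM final, 0.5% DMSO), 25 uM Amplex UltraRed and 300 uM H2O2 in 200 mM phosphate buffer for 30 min at 37C in the dark; fluorescence read at 544/590 nm.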

The target in assay [18] is Luciferin 4-monooxygenase (Photinus pyralis) (UniProt P08659). As to the kind of experiment: CCTE_Simmons_QuantiLum_inhib_2: CCTE's Firefly Luciferase Inhibition Assay, Simmons Lab (AID 2283767). A digest of the protocol: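 Eight-point titrations of each chemical, 5 nM–87.5 uM final in 0.5% DMSO, were run in three biological replicates against recombinant luciferase for 30 min at 37C. Bioluminescence signal loss, read on reagent injection, gave the inhibition endpoint.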
Chain of Luciferin 4-monooxygenase (Photinus pyralis) (P08659 whole entry, looked up): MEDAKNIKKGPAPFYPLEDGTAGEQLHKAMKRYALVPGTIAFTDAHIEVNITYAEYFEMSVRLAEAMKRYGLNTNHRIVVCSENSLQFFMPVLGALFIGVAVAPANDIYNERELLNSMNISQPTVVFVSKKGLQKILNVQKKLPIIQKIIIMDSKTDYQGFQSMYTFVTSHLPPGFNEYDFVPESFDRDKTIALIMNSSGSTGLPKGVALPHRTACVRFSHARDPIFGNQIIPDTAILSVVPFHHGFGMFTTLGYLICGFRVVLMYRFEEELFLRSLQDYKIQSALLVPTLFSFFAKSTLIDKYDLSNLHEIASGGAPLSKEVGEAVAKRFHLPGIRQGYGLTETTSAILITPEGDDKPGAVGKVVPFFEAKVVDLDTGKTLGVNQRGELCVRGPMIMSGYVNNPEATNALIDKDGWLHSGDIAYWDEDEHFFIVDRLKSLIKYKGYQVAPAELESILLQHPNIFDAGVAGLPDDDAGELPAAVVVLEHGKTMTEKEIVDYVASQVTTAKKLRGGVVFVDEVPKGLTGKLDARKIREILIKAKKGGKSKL

Chain of Cellular tumor antigen p53 (Homo sapiens) (P04637 whole entry, looked up): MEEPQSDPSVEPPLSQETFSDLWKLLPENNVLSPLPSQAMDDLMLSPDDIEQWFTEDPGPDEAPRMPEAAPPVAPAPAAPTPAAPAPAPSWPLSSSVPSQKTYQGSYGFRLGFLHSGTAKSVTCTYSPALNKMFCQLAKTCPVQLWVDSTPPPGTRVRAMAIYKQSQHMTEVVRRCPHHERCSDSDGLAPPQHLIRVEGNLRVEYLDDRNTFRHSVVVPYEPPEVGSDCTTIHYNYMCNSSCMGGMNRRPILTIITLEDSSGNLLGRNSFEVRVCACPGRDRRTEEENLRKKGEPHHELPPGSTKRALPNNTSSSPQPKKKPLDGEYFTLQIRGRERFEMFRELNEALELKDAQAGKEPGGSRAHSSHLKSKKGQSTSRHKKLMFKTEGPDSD
Chain of Retinoic acid receptor RXR-alpha (Homo sapiens) (P19793 whole entry, looked up): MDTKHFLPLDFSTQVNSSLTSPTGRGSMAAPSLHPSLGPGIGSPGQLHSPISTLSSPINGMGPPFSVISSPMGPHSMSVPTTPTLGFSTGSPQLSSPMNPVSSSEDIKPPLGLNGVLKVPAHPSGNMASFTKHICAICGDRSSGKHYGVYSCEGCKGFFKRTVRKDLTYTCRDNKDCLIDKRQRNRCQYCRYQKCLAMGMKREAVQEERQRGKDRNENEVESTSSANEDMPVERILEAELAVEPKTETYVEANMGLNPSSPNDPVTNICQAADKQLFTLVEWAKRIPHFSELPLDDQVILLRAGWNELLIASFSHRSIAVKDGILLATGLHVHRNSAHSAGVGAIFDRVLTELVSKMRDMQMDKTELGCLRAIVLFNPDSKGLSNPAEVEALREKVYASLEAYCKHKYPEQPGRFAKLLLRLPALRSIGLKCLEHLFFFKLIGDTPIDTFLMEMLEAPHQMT

For the compound `O=C1CN=C(c2ccccc2)c2cc(Cl)ccc2N1CC1CC1`, in assay [1], the AC50 is 23 µM (active). The call in assay [2], in assay [3], in assay [4], in [5] and in assay [6] was inactive.

In the case of `CCCCCCCCCCCCN`, in assay [7], the compound was classed as inactive.

As for `CC[n+]1ccccc1`, the outcome in [8], in assay [9], in assay [10] and in assay [11] was inactive.

Regarding `C[C@]12CC[C@H]3[C@@H](CCC4=CC(=O)CC[C@@]43C)[C@@H]1CC[C@@H]2O`, the outcome in assay [12] was inactive.

As to `O=C(Oc1ccccc1)c1ccc(O)cc1`, the call in assay [7] was inactive.

In the case of `O=C(c1ccc(O)cc1)c1ccc(O)cc1O`, in assay [7], the compound was classed as inactive.

For `CCCOC(=O)c1ccc(O)cc1`, the call in assay [7] was inactive.

On to `C[C@]12Cc3cn[nH]c3C[C@@H]1CC[C@@H]1[C@@H]2CC[C@@]2(C)[C@H]1CC[C@]2(C)O`, for which the values for the AC50 in [13] and in assay [14] were 6.44 µM (active) and 3.48 µM (active), respectively. The outcome in assay [1], in [2], in [3], in assay [4], in assay [5] and in assay [6] was inactive.

Consider `C(=C(c1ccccc1)c1ccccc1)c1ccccc1`, for which, in assay [7], the compound was classed as inactive.

`O=C1Nc2ccc(Cl)cc2C(c2ccccc2Cl)=NC1O` (stereo not given): the compound was called inactive in assay [15] and in assay [12].

Consider `CCN(Cc1ccc(Cl)nc1)/C(=C/[N+](=O)[O-])NC`, for which the outcome in [16] and in [12] was inactive.

Consider `CCN(Cc1c(F)cccc1Cl)c1c([N+](=O)[O-])cc(C(F)(F)F)cc1[N+](=O)[O-]`, for which the call in assay [7] was inactive.

Consider `CN(CCO)CCO`, for which, in assay [12], the outcome was inactive.

With `O=C(CBr)Nc1ccc(Cl)cc1C(=O)c1ccccc1F`, the outcome in [13], in assay [1], in assay [2], in [3], in [14] and in assay [4] was inactive. Further, the compound was classed as inactive in assay [5] and in [6].

On to `CC1COC2(c3ccccc3Cl)c3cc(Cl)ccc3NC(=O)CN12` (stereo not given), for which the result in assay [1], in assay [2], in assay [3], in assay [4] and in assay [5] was inactive.

`COc1ccn(C)c(=O)c1C#N`: the compound was classed as inactive in assay [17] and in [18].
